Bioassay records (PubChem BioAssay)
Shown is part of a subset that was picked to be rich in hits.
DUX4 txn inh = blocks DUX4-driven transcriptional activation. 293T-iDUX4 ZSCAN4-Gaussia luciferase reporter, 24 h; active compounds read low. activity change, negative = inhibition, % (test concentration not listed). 0.8% of 37,000 active. AID 1224904;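 active = mean inhibition of at least 10% in the main channel, exceeding the control channel by a set limit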;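 also: 0% = median of neutral control wells and -100% = median of positive control wells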
* hit, by the source's call; ! = not active in a repeat.

SMILES	DUX4 txn inh
OC[C@@H]1[C@@H](c2ccc(-c3cccc(F)c3)cc2)[C@H]2CN(Cc3cncnc3)CCCCN12	4
O=C(Nc1cccc(F)c1)N1CCCCN2[C@H](CO)[C@H](c3ccc(-c4ccncc4)cc3)[C@@H]2C1	1
CNC[C@H]1OCCCC[C@@H](C)Oc2ccc(NS(=O)(=O)c3cn(C)cn3)cc2C(=O)N([C@@H](C)CO)C[C@H]1C	3
COc1cccc(C(=O)N2C[C@H]3[C@@H](c4ccccc42)[C@@H](CO)N3Cc2ccccc2Cl)c1	6
C[C@H]1CN([C@@H](C)CO)C(=O)c2ccccc2-c2ccccc2CO[C@H]1CN(C)Cc1cccc2c1OCCCO2	0
CC(=O)N(C[C@H]1N[C@H](CO)[C@@H]1c1ccc(-c2cccc(F)c2)cc1)C1CCCC1	1
CC[C@@H]1CC=CC[C@@H](C)Oc2ccccc2C(=O)N(C)[C@@H](C(C)C)C(=O)N1 (mixture of isomers)	-4
C[C@@H]1CN([C@@H](C)CO)C(=O)c2c(c3ccccc3n2C)-c2ccccc2CO[C@@H]1CN(C)C(=O)c1cc(Cl)cc(Cl)c1	-42*
OC[C@H]1[C@H](c2ccc(C#CC3(O)CCCC3)cc2)[C@@H]2CN(Cc3ccncc3)CCCCN12	15
C[C@@H]1CCCCO[C@H](CN(C)Cc2ccccc2)[C@H](C)CN([C@@H](C)CO)C(=O)c2cc(NC(=O)Nc3ccc(F)cc3)ccc2O1	4
COc1ccc(NC(=O)Nc2ccc3c(c2)[C@@H]2C[C@@H](CC(=O)NC4CCCCC4)O[C@@H](CO)[C@@H]2O3)cc1	-7
COc1ccccc1CN1[C@@H](CO)[C@H](c2ccccc2)C12CN(C(C)=O)C2	-6
COc1cccc(-c2ccc3n(c2=O)C[C@@H]2[C@@H](CO)[C@H](C(=O)NC4CCCC4)N[C@H]32)c1	-1
C[C@@H]1CN([C@@H](C)CO)C(=O)c2ccccc2-c2ccccc2CO[C@@H]1CN(C)Cc1ccc(F)cc1	0
CCS(=O)(=O)N1CCCCN2[C@@H](CO)[C@@H](c3ccc(-c4ccccc4C)cc3)[C@@H]2C1	-3
OC[C@H]1[C@H](c2ccccc2)C2(CN(Cc3ccccc3F)C2)N1Cc1ccccc1F	-35*
C[C@H]1CN([C@@H](C)CO)C(=O)c2c(c3ccccc3n2C)-c2ccccc2CO[C@H]1CN(C)C	6
O=C(Cc1ccccc1)N1CC[C@@H]2[C@H](CO)Nc3ccc(C#Cc4cccc(F)c4)cc3[C@@H]21	-19*
Cc1ccccc1-c1ccc([C@@H]2[C@@H](CO)N3CCCCN(S(C)(=O)=O)C[C@H]23)cc1	3
C[C@@H]1CN([C@H](C)CO)C(=O)c2ccccc2-c2ccccc2CO[C@H]1CN(C)S(=O)(=O)c1ccc(C#N)cc1	11
CN(C)C(=O)c1cccc(-c2ccc([C@@H]3[C@@H](CO)N4CCCCN(C(=O)C5CCC5)C[C@H]34)cc2)c1	29
CN1c2ccc(-c3ccccc3F)cc2[C@@H]2[C@@H](CCN2C(=O)c2ccccn2)[C@H]1CO	4
O=C(C[C@H]1CC[C@H](NS(=O)(=O)c2cccc(F)c2)[C@H](CO)O1)NCc1ccc2c(c1)OCO2	5
O=C(NC1CCC1)[C@@H]1[C@@H](CO)[C@@H]2Cn3c(ccc(/C=C/c4ccccc4)c3=O)[C@@H]2N1Cc1cncnc1	-3
CCS(=O)(=O)N1CCCCN2[C@H](C1)[C@@H](c1ccc(-c3ccccc3C)cc1)[C@@H]2CO	9
SMILES	DUX4 txn inh
C[C@@H]1CCCCO[C@@H](CN(C)Cc2ccc(C(F)(F)F)cc2)[C@H](C)CN([C@@H](C)CO)C(=O)c2cc(NC(=O)CCCN(C)C)ccc2O1	-2
C/C=C/c1cnc2c(c1)C(=O)N([C@@H](C)CO)C[C@H](C)[C@@H](CN(C)Cc1ccncc1)O2	-1
C[C@H](NC(=O)[C@H]1[C@H](CO)[C@H]2Cn3c(ccc(-c4cccc(F)c4)c3=O)[C@H]2N1C)c1ccccc1	0
C/C=C/c1ccc([C@H]2[C@@H](CO)N(C(=O)CN(C)C)C23CN(C(=O)C2CC2)C3)cc1	4
COCC(=O)Nc1ccc2c(c1)[C@H]1C[C@H](CC(=O)NCc3ccccc3F)O[C@@H](CO)[C@H]1O2	5
CN1C(=O)c2cc(NC(=O)c3ccccc3Cl)ccc2OC[C@@H]2O[C@H](CC(=O)NCC(F)(F)F)CC[C@H]21	-1
O=S(=O)(c1ccccc1)N1C[C@@H]2N[C@H](C1)C2c1ccc(-c2cccnc2)cc1 (stereo not given in full)	-13*!
CCCNC(=O)Nc1ccc2c(c1)OC[C@@H](C)N(C(=O)CC)C[C@@H](C)[C@H](OC)CN(C)C2=O	1
O=S(=O)(c1ccccc1)N1CCCCN2[C@H](C1)[C@@H](c1ccc(-c3ccccc3)cc1)[C@@H]2CO	15
O=C(c1ccc(F)cc1)N1C[C@@H]2N[C@H](C1)C2c1ccc(-c2cccnc2)cc1 (stereo not given in full)	-8
COCC(=O)N1C[C@H]2[C@@H](c3ccccc31)[C@H](CO)N2C(=O)c1ccncc1	0
